Experimental findings from ChEMBL document CHEMBL2218924, “A broad activity screen in support of a chemogenomic map for kinase signalling research and drug discovery” (Biochem J, 2013) are described below.

Molecules are shown by their SMILES.

Experiment [1] addresses T1, Serine/threonine-protein kinase BRSK1 (Homo sapiens) (UniProt Q8TDC3).
T1 sequence (whole entry): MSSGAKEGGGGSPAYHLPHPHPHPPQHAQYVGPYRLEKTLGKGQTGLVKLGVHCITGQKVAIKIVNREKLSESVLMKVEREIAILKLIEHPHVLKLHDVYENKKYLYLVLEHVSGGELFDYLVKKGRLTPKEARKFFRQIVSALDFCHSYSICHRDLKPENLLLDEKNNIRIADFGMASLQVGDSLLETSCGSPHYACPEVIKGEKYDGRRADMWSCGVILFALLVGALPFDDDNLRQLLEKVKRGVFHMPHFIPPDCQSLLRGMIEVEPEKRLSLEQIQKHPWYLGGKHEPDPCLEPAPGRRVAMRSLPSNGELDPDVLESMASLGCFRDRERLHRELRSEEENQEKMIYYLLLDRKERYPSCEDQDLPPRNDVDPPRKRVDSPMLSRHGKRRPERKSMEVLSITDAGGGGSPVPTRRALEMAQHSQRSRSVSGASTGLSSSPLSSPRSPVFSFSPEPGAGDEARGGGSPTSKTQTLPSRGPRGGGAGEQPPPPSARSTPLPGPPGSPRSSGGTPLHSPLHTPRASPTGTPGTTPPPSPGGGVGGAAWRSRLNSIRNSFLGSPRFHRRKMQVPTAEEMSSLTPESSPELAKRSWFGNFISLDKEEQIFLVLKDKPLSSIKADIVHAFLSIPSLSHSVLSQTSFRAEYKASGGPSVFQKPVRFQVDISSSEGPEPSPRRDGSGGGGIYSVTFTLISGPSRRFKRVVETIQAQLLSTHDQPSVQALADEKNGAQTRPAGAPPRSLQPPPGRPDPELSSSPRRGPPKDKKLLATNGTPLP
To be noted: at 1 µM.

Experiment [2] addresses T1, Serine/threonine-protein kinase BRSK1 (Homo sapiens). To be noted: at 10 µM.
Experiment [3] concerns the target T2, Serine/threonine-protein kinase BRSK2 (Homo sapiens) (UniProt Q8IWQ3).
T2 sequence (whole entry): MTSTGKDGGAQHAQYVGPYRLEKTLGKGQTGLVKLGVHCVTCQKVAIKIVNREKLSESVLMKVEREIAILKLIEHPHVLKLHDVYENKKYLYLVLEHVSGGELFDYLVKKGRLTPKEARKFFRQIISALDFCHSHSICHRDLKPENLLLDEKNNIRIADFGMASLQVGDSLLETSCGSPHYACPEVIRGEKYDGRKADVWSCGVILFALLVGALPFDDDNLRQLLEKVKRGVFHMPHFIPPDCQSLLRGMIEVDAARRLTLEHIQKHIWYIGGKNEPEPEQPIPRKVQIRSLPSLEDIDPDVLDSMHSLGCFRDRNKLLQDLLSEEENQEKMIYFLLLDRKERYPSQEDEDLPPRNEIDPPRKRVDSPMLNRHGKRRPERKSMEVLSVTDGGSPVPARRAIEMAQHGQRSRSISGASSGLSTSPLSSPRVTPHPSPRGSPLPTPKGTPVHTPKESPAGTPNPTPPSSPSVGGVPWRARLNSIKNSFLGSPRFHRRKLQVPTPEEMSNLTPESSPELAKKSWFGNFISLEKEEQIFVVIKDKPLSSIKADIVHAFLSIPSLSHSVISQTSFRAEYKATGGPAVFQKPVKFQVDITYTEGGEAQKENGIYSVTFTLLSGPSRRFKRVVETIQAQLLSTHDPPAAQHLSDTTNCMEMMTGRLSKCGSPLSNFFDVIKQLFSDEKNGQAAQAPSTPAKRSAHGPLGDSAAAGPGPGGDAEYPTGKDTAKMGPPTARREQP
The conditions noted are these: at 1 µM.

The target in experiment [4] is T2, Serine/threonine-protein kinase BRSK2 (Homo sapiens). The conditions noted are these: at 10 µM.
Experiment [5] concerns the target T3, Cyclin-dependent kinase 1/cyclin B1 (Homo sapiens) (UniProt P06493+P14635). To be noted: at 1 µM.
Experiment [6] concerns the target T3, Cyclin-dependent kinase 1/cyclin B1 (Homo sapiens). To be noted: at 10 µM.
The target of experiment [7] is T4, Cyclin-dependent kinase 2/cyclin A (Homo sapiens) (UniProt P24941+P20248+P78396). To be noted: at 1 µM.
Experiment [8] addresses T4, Cyclin-dependent kinase 2/cyclin A (Homo sapiens). The conditions noted are these: at 10 µM.
The target in experiment [9] is T5, Cyclin-dependent kinase 2/cyclin E (Homo sapiens) (UniProt P24864+P24941+O96020). The conditions noted are these: at 1 µM.
Experiment [10] has as its target T5, Cyclin-dependent kinase 2/cyclin E (Homo sapiens). To be noted: at 10 µM.
The target in experiment [11] is T6, CDK3/cyclin E (Homo sapiens) (UniProt P24864+O96020+Q00526). To be noted: at 1 µM.
The target in experiment [12] is T6, CDK3/cyclin E (Homo sapiens). The conditions noted are these: at 10 µM.
Experiment [13] deals with T7, Cyclin-dependent kinase 5/CDK5 activator 1 (Homo sapiens) (UniProt Q00535+Q15078). To be noted: at 1 µM.
Target sequence in this assay (Q00535 whole entry): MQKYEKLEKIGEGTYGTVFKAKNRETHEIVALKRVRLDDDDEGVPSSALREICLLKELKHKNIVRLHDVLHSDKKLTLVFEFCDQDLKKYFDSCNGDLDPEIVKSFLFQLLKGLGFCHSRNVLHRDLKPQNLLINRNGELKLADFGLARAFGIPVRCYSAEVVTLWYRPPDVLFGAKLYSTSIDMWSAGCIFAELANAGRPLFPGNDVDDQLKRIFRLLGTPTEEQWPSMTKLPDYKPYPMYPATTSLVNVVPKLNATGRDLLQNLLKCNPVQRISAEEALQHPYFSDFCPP
Target sequence in this assay (Q15078 99-307 partner limits assumed): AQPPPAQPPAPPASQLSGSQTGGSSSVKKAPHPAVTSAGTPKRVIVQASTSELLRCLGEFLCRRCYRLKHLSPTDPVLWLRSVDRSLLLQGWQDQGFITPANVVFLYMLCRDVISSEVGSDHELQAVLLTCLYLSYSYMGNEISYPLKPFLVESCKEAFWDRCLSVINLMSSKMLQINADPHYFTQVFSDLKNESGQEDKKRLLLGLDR
In experiment [14] the target is T7, Cyclin-dependent kinase 5/CDK5 activator 1 (Homo sapiens). To be noted: at 10 µM.
Experiment [15] shares this target. To be noted: at 1 µM. This is another data set of the same source.
Experiment [16] shares this target. The conditions noted are these: at 10 µM. The source holds these as a separate data set.
Target sequence in this assay (Q00535 whole entry): as the sequence (Q00535 whole entry) above
Target sequence in this assay (Q15078 99-307 partner limits assumed): as the sequence (Q15078 99-307 partner limits assumed) above
Experiment [17] addresses T8, CDK6/cyclin D3 (Homo sapiens) (UniProt P30281+Q00534). The conditions noted are these: at 1 µM.
The target of experiment [18] is T8, CDK6/cyclin D3 (Homo sapiens). The conditions noted are these: at 10 µM.
The target in experiment [19] is T9, Cyclin-dependent kinase 7/ cyclin H (Homo sapiens) (UniProt P51946+P50613). The conditions noted are these: at 1 µM.
Experiment [20] has as its target T9, Cyclin-dependent kinase 7/ cyclin H (Homo sapiens). To be noted: at 10 µM.

T3 sequence (P06493 whole entry, looked up): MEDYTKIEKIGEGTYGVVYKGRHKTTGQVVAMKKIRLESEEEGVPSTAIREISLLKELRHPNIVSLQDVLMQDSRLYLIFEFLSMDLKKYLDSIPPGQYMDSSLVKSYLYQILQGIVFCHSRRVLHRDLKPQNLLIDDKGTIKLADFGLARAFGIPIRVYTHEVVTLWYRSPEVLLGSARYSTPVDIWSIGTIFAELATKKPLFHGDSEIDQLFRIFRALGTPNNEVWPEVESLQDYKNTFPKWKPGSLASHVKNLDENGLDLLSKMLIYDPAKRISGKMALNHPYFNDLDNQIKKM
T3 sequence (P14635 whole entry, looked up): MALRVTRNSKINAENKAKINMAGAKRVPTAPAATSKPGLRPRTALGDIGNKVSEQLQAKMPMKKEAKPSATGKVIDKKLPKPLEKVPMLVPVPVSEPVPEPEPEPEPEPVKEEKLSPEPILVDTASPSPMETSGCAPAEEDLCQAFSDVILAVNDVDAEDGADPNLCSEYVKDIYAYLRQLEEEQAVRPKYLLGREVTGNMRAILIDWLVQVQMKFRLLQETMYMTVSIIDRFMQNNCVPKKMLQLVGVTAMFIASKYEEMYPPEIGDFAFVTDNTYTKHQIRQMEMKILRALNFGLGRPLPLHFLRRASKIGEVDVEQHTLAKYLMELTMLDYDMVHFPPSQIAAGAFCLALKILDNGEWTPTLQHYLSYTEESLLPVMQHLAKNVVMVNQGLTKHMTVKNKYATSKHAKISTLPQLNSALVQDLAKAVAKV
T6 sequence (O96020 whole entry, looked up): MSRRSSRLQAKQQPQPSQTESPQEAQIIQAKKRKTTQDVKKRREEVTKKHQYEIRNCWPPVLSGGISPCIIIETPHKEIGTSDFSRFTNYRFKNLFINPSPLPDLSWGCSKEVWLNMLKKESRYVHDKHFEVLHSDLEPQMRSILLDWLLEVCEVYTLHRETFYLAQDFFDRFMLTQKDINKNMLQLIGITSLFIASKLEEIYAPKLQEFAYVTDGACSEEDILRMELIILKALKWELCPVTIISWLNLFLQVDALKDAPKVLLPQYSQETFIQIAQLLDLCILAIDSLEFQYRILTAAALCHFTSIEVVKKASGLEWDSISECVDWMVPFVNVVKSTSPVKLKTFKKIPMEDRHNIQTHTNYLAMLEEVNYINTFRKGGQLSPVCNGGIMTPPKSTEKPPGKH
T6 sequence (P24864 whole entry, looked up): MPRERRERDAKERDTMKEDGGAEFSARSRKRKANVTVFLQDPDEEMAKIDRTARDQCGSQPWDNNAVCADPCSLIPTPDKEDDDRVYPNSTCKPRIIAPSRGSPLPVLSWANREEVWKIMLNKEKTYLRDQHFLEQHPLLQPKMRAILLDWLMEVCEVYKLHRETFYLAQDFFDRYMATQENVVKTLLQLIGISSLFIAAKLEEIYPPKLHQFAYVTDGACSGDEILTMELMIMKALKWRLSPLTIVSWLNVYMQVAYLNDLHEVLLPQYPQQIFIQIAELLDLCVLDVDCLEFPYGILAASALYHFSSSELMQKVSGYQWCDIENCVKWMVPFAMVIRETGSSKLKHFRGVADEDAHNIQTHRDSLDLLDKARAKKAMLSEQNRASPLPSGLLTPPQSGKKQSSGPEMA
T6 sequence (Q00526 whole entry, looked up): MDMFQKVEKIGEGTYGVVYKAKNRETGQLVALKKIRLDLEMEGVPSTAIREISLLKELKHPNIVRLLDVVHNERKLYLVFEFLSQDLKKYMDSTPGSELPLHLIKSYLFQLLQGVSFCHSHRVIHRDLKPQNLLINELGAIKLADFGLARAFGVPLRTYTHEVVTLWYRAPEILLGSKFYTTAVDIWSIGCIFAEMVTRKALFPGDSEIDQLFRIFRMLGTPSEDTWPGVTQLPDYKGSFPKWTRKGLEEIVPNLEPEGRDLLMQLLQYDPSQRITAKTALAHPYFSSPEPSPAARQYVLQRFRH

Regarding `Ic1cccc(CSc2nnc(-c3ccncc3)o2)c1`, the residual activity in [1] was found to be 84%; in experiment [2] it was 87%; in experiment [3], 113%; in experiment [4] it was 97%; in [5], 18%; in experiment [6], 14%. The residual activity in experiment [7] was determined as 85%; in [8] it was 68%; in experiment [9], 41%; in experiment [10], 32%; in experiment [11], 70%; in [12] it was 57%. The residual activity was found to be 5% in experiment [13]; 4% in [14]; 8% in experiment [15]; 3% in [16]; 80% in experiment [17]; 73% in [18]. Besides, the residual activity in [19] came out at 93%; in experiment [20], 72%.
On to `O=c1cc(-c2cccc3c2Sc2ccccc2S3)oc(N2CCOCC2)c1`, for which the residual activity amounted to 102% in [1]; 96% in experiment [2]; 107% in [3]; 96% in experiment [4]; 101% in experiment [5]; 77% in experiment [6]. Also, the residual activity in experiment [7] came to 96%; in experiment [8], 78%; in experiment [9], 101%; in experiment [10] it was 87%; in experiment [11], 99%; in experiment [12] it was 97%. The residual activity in [13] turned out to be 95%; in experiment [14], 94%; in experiment [15], 112%; in experiment [16] it was 90%; in experiment [17], 101%; in experiment [18], 85%. Moreover, the residual activity came to 121% in experiment [19] and 80% in [20].
Turning to `Cn1nc2c3c(cccc31)C(=O)c1ccccc1-2`, the residual activity was 83% in experiment [1]; 68% in experiment [2]; 101% in experiment [3]; 61% in experiment [4]; 101% in experiment [5]; 86% in experiment [6]. Further, the residual activity in [7] was 80%; in experiment [8], 84%; in experiment [9], 87%; in [10], 82%; in [11], 89%; in [12], 72%. Further, the residual activity came out at 83% in [13]; 93% in [14]; 97% in experiment [15]; 80% in experiment [16]; 92% in experiment [17]; 76% in experiment [18]. For the same compound, the values for the residual activity in experiment [19] and in experiment [20] were 91% and 73%, respectively.
As to `CC[n+]1c(/C=C/N(C)c2ccccc2)n(-c2ccccc2)c2ccc(-c3nc4ccccc4s3)cc21`, the residual activity in experiment [1] was 59%; in experiment [2], 68%; in experiment [3] it was 111%; in [4], 129%; in [5], 111%; in [6], 91%. Also, the residual activity in experiment [7] turned out to be 146%; in experiment [8], 85%; in [9], 101%; in [10] it was 89%; in experiment [11] it was 108%; in [12], 90%. Besides, the residual activity in experiment [13] turned out to be 115%; in experiment [14], 92%; in experiment [15], 101%; in experiment [16], 95%; in [17], 105%; in experiment [18], 104%. Also, the residual activity in experiment [19] was 97%; in experiment [20], 100%.
For `COc1ccc(S(=O)(=O)N(CCO)c2ccccc2CN(C)C/C=C/c2ccc(Cl)cc2)cc1`, the residual activity turned out to be 81% in experiment [1]; 63% in experiment [2]; 114% in experiment [3]; 88% in experiment [4]; 117% in experiment [5]; 90% in [6]. For the same compound, the residual activity in experiment [7] amounted to 76%; in experiment [8], 64%; in [9], 106%; in [10] it was 95%; in experiment [11], 92%; in experiment [12] it was 80%. Also, the residual activity in experiment [13] stood at 91%; in experiment [14], 84%; in experiment [15], 90%; in experiment [16] it was 97%; in experiment [17], 97%; in [18] it was 86%. The results for the residual activity in experiment [19] and in experiment [20] were 102% and 88%, respectively.
For `COc1ccc(CNc2nc(N(CCO)CCO)nc3c2ncn3C(C)C)cc1`, the residual activity in experiment [1] was 91%; in experiment [2] it was 92%; in [3], 114%; in experiment [4], 99%; in [5], 81%; in experiment [6] it was 26%. In addition, the residual activity is 24% in experiment [7]; 3% in experiment [8]; 18% in experiment [9]; 0% in experiment [10]; 52% in experiment [11]; 9% in [12]. Also, the residual activity came to 11% in [13]; 2% in [14]; 18% in experiment [15]; 2% in experiment [16]; 91% in experiment [17]; 77% in experiment [18]. For the same compound, the residual activity in [19] was 94%; in [20], 36%.
Regarding `Cn1cc(/C=C2\C(=O)Nc3ccc(S(N)(=O)=O)cc32)c2ccccc21`, the residual activity in experiment [1] amounted to 23%; in [2], 3%; in experiment [3], 36%; in experiment [4], 19%; in experiment [5], 34%; in experiment [6], 39%. The residual activity in [7] is 68%; in experiment [8], 46%; in [9] it was 67%; in experiment [10], 52%; in experiment [11], 69%; in experiment [12] it was 34%. Moreover, the residual activity in [13] was determined as 42%; in [14], 17%; in experiment [15] it was 33%; in experiment [16], 34%; in [17], 93%; in experiment [18] it was 56%. Also, the values for the residual activity in experiment [19] and in experiment [20] were 13% and 4%, respectively.
